Source: PubChem
VDR inh: Inhibitors of the vitamin D receptor (VDR): qHTS; Potency, µM, inactives show max response, negative = inhibition, actives largely listed as inhibitors; 0.93% of 400,000 active; VDR-SRC2-3 peptide fluorescence polarization, 2 h; Vitamin D3 receptor (Homo sapiens), P11473; further: potency means the concentration at half of the fitted maximal effect; on the % scale 0 is the no-effect control and ±100 the full control effect
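Two reagent solutions held at 4 deg C in the dark were dispensed, compounds pinned at 23 nl, and the mixture incubated 2 h at room temperature. Read-out: fluorescence polarization of VDR–SRC2-3 peptide binding.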
Rango complex inh: qHTS Assay for Inhibitors of Rango (Ran-regulated importin-beta cargo) - Importin beta complex formation | Importin subunit beta-1 (Homo sapiens), Q14974 | Rango CFP/YFP FRET sensor + importin beta, 45 min | Potency, µM (top dose mostly 92.2 µM), without a hit: at the top dose inhibition of complex formation | 0.031% of 340,000 active; calls by dose curve;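 further: potency means the concentration at half of the fitted maximal effect; 0% = DMSO wells and 100% = buffer wells lacking importin beta; nearly all actives have a fitted effect of over 15% in size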
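Inhibition scored from the CFP 486 nm/YFP 530 nm FRET ratio 45 min after adding 0.125 microM importin beta to 50 nM Rango biosensor preincubated 5 min with compound (room temperature, PBS with DTT, Tween-20, BSA). No-importin wells as positive control.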
Rango dissoc inh: qHTS Assay for Inhibitors of RanGTP induced Rango (Ran-regulated importin-beta cargo) - Importin beta complex dissociation; Snurportin-1 (Homo sapiens) + GTP-binding nuclear protein Ran (Homo sapiens) + Importin …; Biochemical FRET Rango-importin beta, RanGTP-induced dissociation; Potency, µM (titrated, usually from 46.1 µM), for inactives: top-dose activity change, negative = inhibition; 0.071% of 340,000 active; AID 540253, 2011; calls by dose curve; further: potency means the concentration at half of the fitted maximal effect; % of control where 0% means no effect; nearly all actives have a fitted effect of over 45% in size
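Compounds sat 5 min at room temperature with 0.1 uM Rango biosensor plus 0.25 uM importin beta, then FRET pre-read. RanGTP-RCC1 (0.6 uM Ran, 2mM GTP, 0.2 uM RCC1) added for 45 min, and the CFP/YFP post-read measured blocked complex dissociation.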
PLK1 PBD inh: qHTS for Inhibitors of PLK1-PDB (polo-like kinase 1 - polo-box domain): Primary Screen. Serine/threonine-protein kinase PLK1 (Homo sapiens), P53350. Plk1 PBD binding of FITC phosphopeptide, fluorescence polarization. Potency, µM, inactives show max response, negative = inhibition, usual class: inhibitors. 2.8% of 360,000 active. AID 720504, 2013; further: potency means the concentration at half of the fitted maximal effect; series mostly up to about 57 µM; on the % scale 0 is the no-effect control and ±100 the full control effect; nearly all actives have a fitted effect of over 65% in size
GCN5L2 inh: qHTS Assay for Inhibitors of GCN5L2; GCN5L2 HAT assay, ThioGlo1 CoA-SH fluorescence; Potency, µM (doses to about 58.9 µM), without a hit: at the highest dose activity change, negative = inhibition, most hits filed as inhibitors; 0.21% of 390,000 active; further: potency means the concentration at half of the fitted maximal effect; on the % scale 0 is the no-effect control and ±100 the full control effect
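Preincubate 20nM GCN5L2 with compound 15 min, RT → add 50uM ThioGlo1 + 75uM H3(1-25) + 70uM acetyl-CoA → read fluorescence 0 and 20 min. Primary qHTS; fluorescent artifacts likely.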
PI5P4K alpha inh: qHTS for Inhibitors of phosphatidylinositol 5-phosphate 4-kinase (PI5P4K) | Phosphatidylinositol 5-phosphate 4-kinase type-2 alpha (Homo sapiens), P48426 | PI5P4Kalpha enzyme, ADP-Glo luminescence, 60 min; hits give low values | max response, % | 1.2% of 330,000 active; active means max response of -50% or lower; inconclusive means between -30% and -50%; inactive means -30% or higher; further: value at the top dose of about 77 µM; on the % scale 0 is the no-effect control and ±100 the full control effect
Target sequence (P48426 whole entry, looked up): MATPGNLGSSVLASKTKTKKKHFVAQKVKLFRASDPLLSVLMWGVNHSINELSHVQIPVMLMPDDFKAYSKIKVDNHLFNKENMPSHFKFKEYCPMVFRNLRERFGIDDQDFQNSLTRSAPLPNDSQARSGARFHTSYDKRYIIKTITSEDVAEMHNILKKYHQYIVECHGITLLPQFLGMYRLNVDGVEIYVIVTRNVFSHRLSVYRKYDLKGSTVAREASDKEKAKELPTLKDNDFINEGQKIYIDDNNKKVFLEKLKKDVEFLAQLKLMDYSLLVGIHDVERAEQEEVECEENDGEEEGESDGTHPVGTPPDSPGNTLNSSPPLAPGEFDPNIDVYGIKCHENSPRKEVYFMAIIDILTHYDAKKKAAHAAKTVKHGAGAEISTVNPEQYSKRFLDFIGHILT
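Reactions run in 0.038 M HEPES pH 7.4, 0.28 mM EGTA, 0.1% CHAPS and 5% DMSO, with PI5P4Kalpha, substrate, compound and 5 microM ATP final, one hour at room temperature. Readout is ADP-Glo luminescence.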
TbPYK confirm: qHTS of Trypanosoma Brucei Inhibitors: Confirmatory Assay for Cherry-picked Compounds; 67% of 890 active; shares compounds with PLK1 PBD inh; recombinant TbPYK, Kinase-Glo ATP luminescence; Potency, µM (titrated, usually from 76.9 µM), inactives show at the top dose activity change, negative = inhibition, most hits filed as inhibitors; further: potency means the concentration at half of the fitted maximal effect; on the % scale 0 is the no-effect control and ±100 the full control effect; nearly all actives have a fitted effect of over 70% in size
TbPYK ADP-Glo: qHTS of Trypanosoma Brucei Inhibitors: Orthogonal Assay for Cherry-picked Compounds; shares compounds with PLK1 PBD inh; recombinant TbPYK, ADP-Glo luminescence, 60 min; Potency, µM (top dose mostly 76.9 µM), inactives show at the highest dose activity change, negative = inhibition, most hits filed as inhibitors; 62% of 890 active; AID 720584, 2013; further: potency means the concentration at half of the fitted maximal effect; on the % scale 0 is the no-effect control and ±100 the full control effect; nearly all actives have a fitted effect of over 75% in size
* = called active by the depositor; ? = inconclusive; / = not tested or not shown; [ ] = dose if it differs, or a comment. In the library only some 3.6% were active in any assay of this set; here they are far more common. Unless noted, the call rests on the fitted dose curve; in most records, active means well fitted curve in the direction sought with a large enough effect; inconclusive means small, poorly fitted or top-dose-only effect, or another doubt; inactive means no such curve, though single readings can be large; an effect the other way counts as inactive or inconclusive.

SMILES	VDR inh	Rango complex inh	Rango dissoc inh	PLK1 PBD inh	GCN5L2 inh	PI5P4K alpha inh	TbPYK confirm	TbPYK ADP-Glo
COc1ccc(N2C(=O)NC(=O)/C(=C/c3ccc([N+](=O)[O-])s3)C2=O)cc1	40µM*	1%	-8%	3µM*	-15%	-77*	6.3µM*	13µM*
COC(=O)C12C/C=C\Cc3ccccc3[C@@H]1CNC2=O (stereo not given in full)	9%	/	/	/	/	/	/	/
OC(c1ccc(Cl)cc1)(c1cncnc1)c1ccccc1Cl (stereo not given)	?	/	/	/	27%	/	/	/
O=C(c1ccc2c(c1)N(Cc1c(F)cccc1Cl)C(=O)c1ccccc1S2)N1CCC2(CC1)OCCO2	-14%	/	/	/	-10%	/	/	/
COc1ccc(/C=C/C(=O)N2CC3C[C@@H](C2)Cn2c3cccc2=O)cc1OC	0%	/	/	/	/	/	/	/
Cc1ccc(/C=C2\C(=O)NC(=S)N(c3ccc(F)cc3)C2=O)o1	-6%	?	?	3.8µM*	?	-59*	16µM*	20µM*
O=C1NC(=O)N(c2ccc3c(c2)OCO3)C(=O)/C1=C\c1ccc(-c2ccccc2C(=O)O)o1	?	-3%	-29%	3µM*	-16%	-52*	13µM*	?
C=CCN1C(=O)/C(=C/c2cccs2)C(=O)NC1=S	?	?	-13%	5.3µM*	29%	-86*	22µM*	35µM*
C[C@@]12CC[C@H]3[C@@H](CC[C@@H]4C[C@H]5S[C@H]5C[C@]43C)[C@H]1CC[C@H]2O	?	/	/	/	9%[21.4 µM]	/	/	/
O=C1NC(=O)N(c2ccccc2)C(=O)/C1=C/c1coc2ccc(O)cc2c1=O	50µM*	-1%	6%	12µM*	1%	-66*	22µM*	?
O=C1NC(=O)N(c2ccc3c(c2)OCO3)C(=O)/C1=C/c1ccc(N2CCCCC2)o1	-7%	?	-15%	102%	-13%	-9	/	/
CNC(=S)S	?	/	/	/	4%	/	/	/
Cc1nn(Cc2ccccc2)c(C)c1C=C1C(=O)NC(=O)NC1=O	-26%	?	-9%	9.5µM*	-6%	-28	18µM*	32µM*
O=C1NC(=S)N(c2ccccc2)C(=O)/C1=C/c1ccco1	?	?	?	3µM*	?	-87*	11µM*	16µM*
COc1ccc(CN2C(=O)CC(=O)NC2=S)cc1	14%	2%	3%	-17%	-7%	?	/	/
Cc1cccc(N2C(=O)/C(=C/N3CCN(C(=O)c4ccco4)CC3)C(=O)NC2=S)c1	16%	0%	-26%	?	-2%	?	/	/
CN[C@@H]1C[C@@]2(C)O[C@@H]([C@@H]1OC)n1c3ccccc3c3c4c(c5c6ccccc6n2c5c31)C(=O)NC4	-1%	/	/	/	-19%	/	/	/
CC1=NNC(=O)C1Br (stereo not given)	?	?	-6%	9.5µM*	/	-14	3.2µM*	5µM*
COc1ccccc1N1C(=O)NC(=O)/C(=C/c2ccc([N+](=O)[O-])s2)C1=O	45µM*	-2%	8%	3.4µM*	-14%	-63*	?	?
Cc1cc(C)cc(-n2c(C)cc(/C=C3\C(=O)NC(=O)N(C)C3=O)c2C)c1	-5%	-2%	-10%	?	-3%	-10	/	/
O=C1NC(=S)NC(=O)C1C/C=C/c1ccccc1	79µM*	0%	1%	11µM*	4%	/	8.9µM*	11µM*
Clc1cncc(N2CCNCC2)n1	1%	/	/	/	-9%	/	/	/
COc1ccc(N2C(=O)NC(=O)/C(=C/c3ccc(N4CCOCC4)cc3)C2=O)cc1	/	/	/	/	-4%	/	/	/
[N-]=[N+]=CC(=O)OCC(N)C(=O)O (stereo not given)	6%	/	/	/	/	/	/	/
